These results are taken from PubChem BioAssay AID1942 (Johns Hopkins Ion Channel Center, 2009).

In all, about 2,400 compounds went through this assay and about 580 (24%) were called active.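 The calls were made as follows: active = activity change at or above the mean plus 3 SD of buffer wells without dofetilide, per plate; inactive = the rest.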 Not all results are given here.

In this assay the target is Potassium voltage-gated channel subfamily KQT member 2 (Rattus norvegicus) (UniProt O88943). Description: KCNQ2 potentiation in CHO cells – cell-based, FluxOR thallium flux, counter-screen for hERG block protector project, confirmation (AID 1942).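 Also: normalized value minus buffer-control mean plus three SD of buffer wells.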 The note with it: FluxOR thallium flux fluorescence, at 10 µM, active compounds read high. (In general: The purpose of a counterscreen is to sort out artefacts and off-target activity.)
Chain of Potassium voltage-gated channel subfamily KQT member 2 (Rattus norvegicus) (O88943 whole entry, looked up): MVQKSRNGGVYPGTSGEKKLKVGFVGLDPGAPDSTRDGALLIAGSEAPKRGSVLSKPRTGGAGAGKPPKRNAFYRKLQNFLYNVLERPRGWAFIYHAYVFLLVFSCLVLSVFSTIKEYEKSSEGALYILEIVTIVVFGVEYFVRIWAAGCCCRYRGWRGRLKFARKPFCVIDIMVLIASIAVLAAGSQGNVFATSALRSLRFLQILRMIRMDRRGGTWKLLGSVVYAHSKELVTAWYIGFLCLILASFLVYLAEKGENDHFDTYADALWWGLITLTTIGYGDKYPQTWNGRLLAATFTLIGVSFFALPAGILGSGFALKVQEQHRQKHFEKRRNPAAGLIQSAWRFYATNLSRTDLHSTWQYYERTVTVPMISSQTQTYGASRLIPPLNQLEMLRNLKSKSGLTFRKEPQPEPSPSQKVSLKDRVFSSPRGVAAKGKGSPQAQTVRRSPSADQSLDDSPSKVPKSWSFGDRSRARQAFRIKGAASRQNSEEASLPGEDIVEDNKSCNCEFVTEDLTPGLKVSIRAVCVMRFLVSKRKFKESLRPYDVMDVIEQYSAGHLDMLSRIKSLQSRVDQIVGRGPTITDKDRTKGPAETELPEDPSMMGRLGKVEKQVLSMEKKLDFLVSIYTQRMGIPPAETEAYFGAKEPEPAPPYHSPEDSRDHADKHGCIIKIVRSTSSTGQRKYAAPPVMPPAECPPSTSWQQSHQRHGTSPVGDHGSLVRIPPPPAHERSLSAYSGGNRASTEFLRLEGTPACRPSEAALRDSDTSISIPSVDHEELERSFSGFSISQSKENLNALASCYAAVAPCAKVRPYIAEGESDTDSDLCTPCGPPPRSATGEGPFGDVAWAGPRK
Consider `Cc1nn(C)cc1C(=O)Nc1ccc2c(c1)OCCO2`, for which the activity change, less the hit threshold was -19.7% (inactive).
As for `CCc1nc(C)ccc1OCC(=O)N1CCc2c([nH]c3ccccc23)C1c1ccccn1` (stereo unspecified), the figure is -18.2% (inactive); as for `COc1ccc(Cl)cc1N(C)C(=O)CCNC(=O)Cn1cnc2ccccc2c1=O`, -14.6% (inactive).
In the case of `CCOc1nc(-c2ccccc2)ccc1-c1noc(COC)n1` it was -13.5% (inactive).
In the case of `CCC1CCCCN1C(=S)NC(=O)c1cccc([N+](=O)[O-])c1` (stereo unspecified) it was 24% (active); in that of `COc1ccc(-c2nc3ccc(C(=O)NCC(OC)OC)cc3nc2-c2ccc(OC)c(OC)c2)cc1OC`, -22.7% (inactive).
For `Cc1nn(-c2ccc(Cl)nn2)c(=O)c2ccccc12`, the activity change, less the hit threshold is -19.3% (inactive).
In the case of `O=C(NCc1ccc(Cl)cc1)C1CCN(S(=O)(=O)c2cccc3nonc23)CC1` it was -10% (inactive); in that of `CCOC(=O)C(=CNc1cc(C)ccn1)C(=O)OCC`, -11.3% (inactive).
As to `CCC1(c2ccccc2)NC(=S)N(c2ccc(C)cc2)N1` (stereo unspecified), the activity change, less the hit threshold is 102% (active).
As for `COCC(=O)Nc1cc(C)cn(Cc2c(F)cccc2Cl)c1=O`, the figure is -15.1% (inactive); as for `CSc1ccc(S(=O)(=O)N2CCC(C(=O)Nc3ccccc3C(F)(F)F)CC2)cc1`, -14.7% (inactive); as for `C=CCn1c(SCC(N)=O)nc2scc(-c3ccc(C)o3)c2c1=O`, 1.7% (active).
In the case of `CCCCOC(=O)Cn1c2ccc(OC)cc2c2nc3ccccc3nc21` it was -3.3% (inactive); in that of `O=C(NC(=S)N(CC1CCC1)CC1CCCO1)c1cccc([N+](=O)[O-])c1` (stereo unspecified), 39.6% (active).
Consider `Cc1[nH]n(-c2ccc(F)cc2)c(=O)c1/C=N/c1sc2c(c1C#N)CCCC2`, for which the activity change, less the hit threshold is 21.6% (active).
In the case of `COc1ccc(CCNC(=O)Cn2c(=O)n(-c3ccc(F)cc3)c(=O)c3sccc32)cc1OC` it was -19.4% (inactive); in that of `CCN1C(=O)/C(=C/c2ccc(C)s2)NC1=S`, 36.1% (active); in that of `COc1ccc(N2C(=O)/C(=C/c3cccs3)NC2=S)cc1`, -15.1% (inactive).
As for `COc1ccc(C)cc1NC(=O)Nc1ccc(C(=O)N2CCCC2)cc1`, the figure is -13.8% (inactive); as for `Cc1ccc(OCC(=O)NC(=S)Nc2ccc(Br)cn2)cc1C`, -11.2% (inactive); as for `CCc1ccc2[nH]c(O)c(N=Nc3nc(-c4ccccc4)cs3)c2c1`, -16.3% (inactive).
As for `CCn1c(SCC(=O)NC(=O)NCc2ccco2)nc2sc(C)c(C)c2c1=O`, the figure is 19.7% (active).
On to `Cc1ccccc1-n1c(SCC(=O)N(C)C2CCS(=O)(=O)C2)nnc1-c1ccncc1` (stereo unspecified), for which the activity change, less the hit threshold was -7.7% (inactive).
As for `CC(Nc1ccc(F)cc1)=[N+](C)CCNS(=O)(=O)c1ccc(Cl)cc1`, the figure is -10.9% (inactive); as for `Cc1ccc(Nc2nc(-c3ccncc3)cs2)cc1`, -17.9% (inactive); as for `O=C(c1cccc(C(F)(F)F)c1)C1CCCN(C(=O)CCn2cnnn2)C1` (stereo unspecified), -8.8% (inactive).
In the case of `Cn1cc([N+](=O)[O-])c(C(=O)NCc2cc3cc(Cl)ccc3[nH]2)n1` it was -13.6% (inactive); in that of `O=c1c2ccc(Cl)cc2[nH]c(=S)n1CCC1=CCCCC1`, 9.4% (active).
Regarding `Cc1cccc(NC(=S)NC(=O)c2ccc(Br)o2)c1C`, the activity change, less the hit threshold is 12.7% (active).
Turning to `CC(=O)NCCC(=O)N(C)CC1CCN(CCc2cccc(C(F)(F)F)c2)CC1`, the activity change, less the hit threshold was -13.4% (inactive).
For `COc1cccc(/C=N/Nc2nc3ccccc3[nH]2)c1O`, the activity change, less the hit threshold was -3.2% (inactive).
In the case of `CCOC(=O)c1sc2nc(Cc3ccc(Cl)cc3)[nH]c(=S)c2c1C` it was -4.8% (inactive); in that of `Cc1nc2c(C(=O)NCCc3ccccc3)c[nH]n2c(=O)c1Cl`, -7.3% (inactive).
Take `O=C(O)c1ccc2c3n(nc2c1)-c1ccc(Cl)cc1CO3`: the activity change, less the hit threshold is -11.6% (inactive).
In the case of `C/C(=N\NC(=S)Nc1cccc(C)c1)c1ccco1` it was -13.9% (inactive); in that of `CCOC(=O)c1c(NS(=O)(=O)c2ccc(Br)cc2)sc2c1CCC2`, 5.6% (active); in that of `Cc1nn(Cc2ccccc2)c2c1C(c1cccnc1)C(C#N)=C(N)O2` (stereo unspecified), -10.8% (inactive).
As for `CCCOc1ccc(-c2c(=O)n(O)c3ccccc3[n+]2[O-])cc1`, the figure is 71.1% (active); as for `CCOc1ccc2nc(/N=C/c3c(C)[nH]n(-c4ccc(C)cc4)c3=O)sc2c1`, 102% (active).
In the case of `Cc1ccc(Nc2nc(-c3cccs3)cs2)nc1` it was -16.1% (inactive); in that of `COC(=O)c1ccnc(/C=N/O)c1`, -13% (inactive); in that of `Cc1cccc(N2CCN(C(=O)C3CCN(S(=O)(=O)c4cccnc4)CC3)CC2)c1C`, -14.6% (inactive).
Turning to `O=C(CSc1nnc(-c2ccncc2)o1)c1cccc([N+](=O)[O-])c1`, the activity change, less the hit threshold was -29.3% (inactive).
In the case of `S=c1nc[nH]c2c1sc1nc(N3CCOCC3)c3c(c12)CCCC3` it was 43.5% (active).
Regarding `O=C(NC1CCN(c2ncccn2)CC1)c1c(F)cccc1F`, the activity change, less the hit threshold is -9.6% (inactive).
As for `CC(=O)N1CCc2cc(S(=O)(=O)N3c4ccccc4CC3C)ccc21` (stereo unspecified), the figure is -13.9% (inactive).
As for `O=C(Nc1ccc(N2CCOCC2)cc1)c1ccc(S(=O)(=O)N2CCCCC2)cc1`, the figure is -20.8% (inactive); as for `CCCc1nc(SCC(=O)Nc2cc(C)on2)c2ccccc2n1`, -19.7% (inactive); as for `Cc1oc(/N=C/c2ccc(F)cc2)c(C#N)c1C`, -16.1% (inactive).
In the case of `O=C1C(=Cc2cccn2-c2ccc(O)cc2)C(=O)c2ccccc21` it was -25.6% (inactive); in that of `COc1cc(Cl)c(C)cc1NC(=O)CSc1sc2c(O)cc(=O)[nH]c2c1C#N`, -11.4% (inactive); in that of `CC(=O)c1sc(-c2ccc(F)cc2)cc1NS(=O)(=O)c1ccc(C)cc1`, -14.9% (inactive).
Turning to `CCn1c(=S)[nH]c2c(c1=O)C(C)(C)Cc1ccccc1-2`, the activity change, less the hit threshold is 35.3% (active).
As for `COc1ccc(-c2cc(C(=O)N3CCCC3)no2)cc1OC`, the figure is 2.6% (active); as for `CCOC(=O)c1sc2nc(C)[nH]c(=S)c2c1C`, 4.9% (active); as for `COc1ccc(C(=O)NC(=S)N(C)C2CCCCC2)cc1`, -3.2% (inactive).
With `Cc1c(-c2ccn[nH]2)cc(NC(=O)c2ccc(Cl)cc2)c(=O)n1N`, the activity change, less the hit threshold is -24.4% (inactive).
As to `CCn1c(=S)[nH]c2sc3c(c2c1=O)CCCCC3`, the activity change, less the hit threshold was 97.9% (active).
In the case of `CCC1(C)Cc2c(sc3nc(SC)[nH]c(=S)c23)CO1` (stereo unspecified) it was 101% (active).
As to `Cc1cc(N2C(=O)C(O)=C(C(=O)c3cccs3)C2c2ccccc2)no1` (stereo unspecified), the activity change, less the hit threshold is -22.8% (inactive).
As for `COc1ccc(-c2cc(C(F)(F)F)nc(N3CCCCC3)n2)cc1OC`, the figure is -16.3% (inactive); as for `CCc1ccc(/C=N/NC(=O)c2nnn(-c3nonc3N)c2C(C)C)cc1`, -25.3% (inactive); as for `Cc1cccc(C)c1NC(=O)Cn1cnc2c(=O)n(C)c(=O)n(C)c21`, -15.2% (inactive).
Regarding `Cc1c(/C=C2\SC(=O)N(CC(=O)Nc3ccc4c(c3)OCO4)C2=O)c2ccccc2n1C`, the activity change, less the hit threshold was -15.7% (inactive).
In the case of `C/C(=N\NC(=O)c1cc2ccccc2cc1O)c1ccccn1`, the activity change, less the hit threshold is -9.4% (inactive).
